From PubChem BioAssay (NCI)
The panel holds about 83,000 compounds, 20% with a hit somewhere; the sample as a whole holds those more often.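 Cell lines were cultured in 96-well plates, exposed to a single compound concentration, and assessed for percent growth 48 hours later.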 Unmarked numbers belong to inactive results. Active and inactive are the calls of the source. How the source made its calls: active means growth percent below 10; inactive means the rest.

Experiments:
Assay in all cases: NCI-60 one-dose screen, 48 h (100 = growth as untreated, 0 = no growth, -100 = all killed)
NCI-H23 lung = conditions: 10 µM unless noted
NCI-H226 lung = conditions: 10 µM unless noted
NCI-H322M lung = conditions: 10 µM unless noted
HOP-62 NSCLC = conditions: 10 µM unless noted
NCI-H460 lung = conditions: 10 µM unless noted
HOP-92 NSCLC = conditions: 10 µM
NCI-H522 lung = conditions: 10 µM unless noted
A549/ATCC NSCLC = conditions: 10 µM unless noted
786-0 renal = conditions: 10 µM unless noted
COLO 205 colon = conditions: 10 µM unless noted
DU-145 prostate = conditions: 10 µM unless noted
K-562 leukemia = conditions: 10 µM unless noted
MALME-3M melanoma = conditions: 10 µM unless noted
MDA-MB-231 breast = conditions: 10 µM unless noted
SF-268 CNS = conditions: 10 µM unless noted
SF-295 CNS = conditions: 10 µM unless noted
SF-539 CNS = conditions: 10 µM unless noted
UACC-257 melanoma = conditions: 10 µM unless noted
RXF 393 renal = conditions: 10 µM unless noted

Structure (SMILES)	growth (NCI-H23 lung)	growth (NCI-H226 lung)	growth (NCI-H322M lung)	growth (HOP-62 NSCLC)	growth (NCI-H460 lung)	growth (HOP-92 NSCLC)	growth (NCI-H522 lung)	growth (A549/ATCC NSCLC)	growth (786-0 renal)	growth (COLO 205 colon)	growth (DU-145 prostate)	growth (K-562 leukemia)	growth (MALME-3M melanoma)	growth (MDA-MB-231 breast)	growth (SF-268 CNS)	growth (SF-295 CNS)	growth (SF-539 CNS)	growth (UACC-257 melanoma)	growth (RXF 393 renal)
COc1cc(/C=C2\C(=O)Nc3ccccc32)ccc1OCc1ccc(F)cc1	99%	100%	103%	100%	86.4%	99.8%	91.9%	108%	107%	111%	106%	104%	99.8%	100%	105%	102%	102%	118%	
Oc1cccc2ccc(-c3nnc(SCc4ccc(O)c5ncccc45)o3)nc12	3.67% (active)	35.2%	39.9%	25.8%	1.33% (active)	-16% (active)	11.2%		21.1%	31.7%	22.1%	14.6%	-3.31% (active)	26.6%	23.4%	3.94% (active)	14.5%	0.0475% (active)	
CC1=CC(=O)C2=C(C)CC(OC(=O)CCc3ccccc3)[C@@H]3[C@H](OC(=O)[C@@H]3C)[C@@H]12 (some centres undefined)	95.4%	97.9%	96.8%	102%	103%	92.6%	77.4%		92.6%	95.2%	101%	84.2%	113%	96.8%	98.8%	90.7%	94.1%	91.6%	122%
COc1ccc(Cn2cc3c(c2-c2cc(OC)c(OC)c(OC)c2)CCc2c(CN4CCOCC4)noc2-3)cc1	9.12% (active)	57.9%	52.7%	45%	8.85% (active)	100%	12.3%	32.9%	55.4%	14.9%	20%	12.6%	43.3%	31.8%	47.7%	13.3%	3.49% (active)	73.4%	
O=C(O)c1ccc(-n2cc(CNc3cc(F)c(F)c(F)c3)c(-c3cccc(F)c3)n2)cc1	84.9%	93.9%	97.2%	114%	98.8%	104%	91.5%	77.2%	112%	126%	101%	84.3%	67.2%	94.4%	106%	37.1%	97.1%	95.1%	
COc1cc(/C=N/NC(=O)c2cn(C3CC3)c3c(OC)c(N4CC5CCCNC5C4)c(F)cc3c2=O)ccc1O (centres undefined)	55.4%	87.3%	55.4%	96%	-66.6% (active)	79.5%	46.8%		-62.2% (active)	35.6%	46.5%	-25.5% (active)	89.2%	-27.4% (active)	82.1%	100%	-9.11% (active)	104%	
CCn1c(SCC(=O)Nc2cccc(C(=O)/C=C/c3cc(OC)c(OC)c(OC)c3)c2)nc2ccccc2c1=O	-17.1% (active)	11.5%	54.4%	53.8%	2.34% (active)	34.6%	38%	41.1%	30.2%	102%	13.9%	13.4%	61.8%	23.4%	37.7%	75%	24%	67.7%	
N#Cc1cccc(CN2CCC3=C(C2)C(=O)N(Cc2ccc(Cl)cc2)C2=NCCCN23)c1	28.4%	39.9%	48.8%	26%	18.9%	26.1%	14.4%	29%	44.4%	-31% (active)	31.2%	22.5%	46.7%	32.6%	37.1%	7.29% (active)	40.5%	13.8%	
CCn1c(SCC(=O)Nc2cccc(C(=O)/C=C/c3ccccc3Cl)c2)nc2ccccc2c1=O	69.5%	81.9%	90.5%	93.7%	95.7%	72.7%	85.3%	78.6%	95.6%	114%	77.8%	53%	103%	87.1%	88%	91.4%	90.4%	110%	
Cn1ccnc1C(=O)/C=C/c1ccc(CNC(=O)c2c(F)c(F)c(F)c(F)c2F)cc1	52.5%	69.5%	81%	66.5%	7.14% (active)	117%	32.1%	70.4%	28%	102%	17.7%	21.1%	97%	30.3%	29.4%	90.4%	2.82% (active)	77%	
COc1ccc(NC2=C(Cl)C(=O)c3nc(C)ccc3C2=O)cc1OC	59%	97.1%	99%	110%	100%	112%	78.8%	107%	99%	108%	93%	7.18% (active)	94.5%	73%	84.7%	104%	103%	91%	
NC(N)=Nc1ccc(Oc2cccc(NC(N)=Nc3ccc(Cl)c(C(F)(F)F)c3)c2)cn1	39.4%	71.9%	37.9%	52.1%	19.9%	-1.32% (active)	9.96% (active)	42.6%	70.3%	22.7%	63.7%	19.7%	57.9%	43.8%	19.6%	40.7%	36.6%	61.2%	
O=C(NNc1nc2cc(F)ccc2n2c(CN3CCC(O)C3)ccc12)c1cnccn1 (centres undefined)	20.2%	18.8%	24.8%	14.6%	5.14% (active)	23.2%	-0.38% (active)	15.2%	16.2%	8.58% (active)	24%	11.8%	12.1%	34.2%	22.6%	4.11% (active)	10.1%	7.04% (active)	
CNC(=O)c1c(NC(=O)c2ccccc2C(F)(F)F)sc2c1CCC(=O)C2	13.9%	64.2%	105%	98.6%	57.4%	1.45% (active)	3.39% (active)	70.9%	39.6%	16.2%	99.9%	12.9%	54%	26.5%	33.2%	82.2%	14.5%	72.4%	
COc1ccc(NC(=O)CSc2nnc(-c3ccc4nc(-c5ccccc5)[nH]c4c3)o2)cc1	96.3%	96.2%	98%	101%	99.8%	99.4%	94.2%	101%	96.3%	108%	104%	84.2%	99.2%	97.1%	101%	102%	96.2%	106%	
COc1ccc(COc2ccc(/C=C3\C(=O)Nc4ccccc43)cc2OC)cc1	103%	103%	106%	100%	103%	101%	93.4%	109%	105%	123%	109%	101%	99.7%	99.9%	103%	103%	95.9%	116%	
COc1c(N2CC3CCCNC3C2)c(F)cc2c(=O)c(C(=O)N/N=C/c3ccccc3)cn(C3CC3)c12 (centres undefined)	90.7%	103%	94%	96.6%	98.7%	75.3%	109%	101%	66.6%	97.5%	104%	54.1%	94.1%	94.9%	85.2%	104%	83.7%	106%	
